KDM5B inh – blocks human KDM5B histone demethylase activity; Q9UGL1; Potency, µM (titrated, usually from 57.7 µM), most hits filed as inhibitors; actives 2.6% (n = 220,000); KDM5B demethylase, FDH-coupled NADH fluorescence (FDH is formaldehyde dehydrogenase); further: potency means the concentration at half of the fitted maximal effect; 0% is about no effect; nearly all actives have a fitted effect of over 70% in size
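Compound dilutions met 200 nM (final) KDM5BΔAP for 10 min at room temperature before substrate addition. The substrate mix held 12.5 µM H3K4me3 with cofactors 25 µM α-ketoglutarate and 50 µM Fe²⁺. NADH signal gain over 30 min defined activity.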
SNCA expr inh – SNCA gene expression inhibition; Potency, µM (titrated, usually from 57.2 µM), for the others: at the top dose activity change, negative = inhibition, most hits filed as inhibitors; HEK-293 SNCA-luciferase knock-in, luminescence, 24 h; actives 0.17% (n = 140,000);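 further: potency means the concentration at half of the fitted maximal effect; plate controls were DMSO cells for no effect and cell-free wells for full effect; nearly all actives have a fitted effect of over 45% in size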
SNCA viab count – reduces viability of HEK-293 SNCA reporter cells; HEK-293-SNCA-luc viability, GF-AFC fluorescence, 24 h; Potency, µM (series often up to 57.1 µM), inactives show top-dose activity change, negative = cytotoxicity, most hits filed as cytotoxic; actives 0.12% (n = 150,000); AID 1671193;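 further: potency means the concentration at half of the fitted maximal effect; 0% = DMSO-treated cells and -100% = medium-only wells without cells; nearly all actives have a fitted effect of over 30% in size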
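Cytotoxicity counterscreen: after 24 h compound treatment of genome-edited SNCA-luciferase HEK-293 cells, live-cell protease substrate GF-AFC read by fluorescence after 30 min; activity scaled between DMSO (0%) and medium-only (-100%), curves Hill-fitted.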
IP6K1 inhibitor – blocks human inositol hexakisphosphate kinase 1. Q92551. actives 0.81% (n = 140,000). activity change, % (series mostly up to about 58 µM). IP6K1 kinase, ADP-Glo luminescence, 2 h; stronger effect = lower value; in the data active means activity change below about -25%; further: on the % scale 0 is the no-effect control and ±100 the full control effect
Target sequence (Q92551 whole entry, looked up): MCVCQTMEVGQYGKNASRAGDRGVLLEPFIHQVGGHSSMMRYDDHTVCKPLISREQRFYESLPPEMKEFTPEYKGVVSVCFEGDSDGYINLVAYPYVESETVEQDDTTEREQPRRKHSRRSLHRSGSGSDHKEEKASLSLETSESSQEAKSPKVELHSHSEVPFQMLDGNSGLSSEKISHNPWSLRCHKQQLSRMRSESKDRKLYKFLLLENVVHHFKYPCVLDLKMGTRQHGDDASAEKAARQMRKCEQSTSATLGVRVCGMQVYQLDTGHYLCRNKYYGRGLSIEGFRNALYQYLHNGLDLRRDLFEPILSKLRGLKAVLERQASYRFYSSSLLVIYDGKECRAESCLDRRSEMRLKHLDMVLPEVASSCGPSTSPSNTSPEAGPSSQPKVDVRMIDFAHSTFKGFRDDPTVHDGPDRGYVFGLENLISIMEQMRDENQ
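ADP-Glo luminescence measures ADP made by human IP6K1 during a 2 h RT reaction with ATP/IP6 (mix at 1.3 mM/130 uM); top library doses 57.5 and 19.1 uM final.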
* = called active by the depositor; [ ] = remark or other dose. Rows were chosen to be rich in hits. Some 2.8% of all compounds tested hit in one or more screens of this group. Unless noted, the call rests on the fitted dose curve; in most records, active means well fitted curve in the direction sought with a large enough effect; inconclusive means small, poorly fitted or top-dose-only effect, or another doubt; inactive means no such curve, though single readings can be large; an effect the other way counts as inactive or inconclusive.

`CC(C)(C)C(=O)N[C@H]1CO[C@H]2[C@@H]1OC[C@@H]2Nc1nccc(-c2cccc(C#N)c2)n1` gave KDM5B inh inconclusive, SNCA expr inh 5.9%[87.6 µM], SNCA viab count -0.5%[87.6 µM] and IP6K1 inhibitor -8.3.
`CCOC(=O)c1ccccc1NC(=O)Cn1c(=O)c2c(OCC)c(CC)cnc2n(C)c1=O` gave KDM5B inh inactive.
Screening COc1ccc(CN(C(=O)COC(=O)c2n[nH]c(=O)c3ccccc23)C2CC2)cc1 returned KDM5B inh inactive.
O=C(COc1ccccc1)N[C@H]1CO[C@H]2[C@@H]1OC[C@H]2OC(=O)Nc1cccc2ccccc12 was read as KDM5B inh inactive, SNCA expr inh -10.3%, SNCA viab count 6.4% and IP6K1 inhibitor -1.1.
O=C(NCc1cccnc1)c1nc(-c2ccccc2)c2ccccn12 was read as KDM5B inh inactive, SNCA expr inh 3.4%[87.6 µM], SNCA viab count 3.5%[87.6 µM] and IP6K1 inhibitor 8.0.
For N#Cc1ccccc1CN1CCCCCCNC(=O)[C@@H]2C[C@@H](C(=O)N3CCc4ccccc4C3)C[C@@H]21 the results were KDM5B inh 20µM*, SNCA expr inh inconclusive, SNCA viab count inconclusive and IP6K1 inhibitor -4.7.
`O=C(NCCNc1ncccc1C(F)(F)F)Nc1ccccc1F` gave KDM5B inh inactive.
Screening Cc1noc(C)c1[S+](=O)([O-])N1CCCC2(COc3ccccc3C(=O)N2)C1 (configuration not stated) returned KDM5B inh 25.1µM*, SNCA expr inh inconclusive, SNCA viab count inconclusive and IP6K1 inhibitor 14.9.
`CCc1n[nH]c(CC2CCN(C(=O)Nc3ccc4c(c3)OCCO4)CC2)n1` gave KDM5B inh 22.4µM*, SNCA expr inh -27.7%, SNCA viab count 2.3% and IP6K1 inhibitor 15.7.
For Cc1ccc2nc(C3CCCN(Cc4ccccc4)C3)[nH]c(=O)c2c1 (configuration not stated) the results were KDM5B inh inactive, SNCA expr inh -5.5%[87.6 µM], SNCA viab count -4.1%[87.6 µM] and IP6K1 inhibitor 2.6.
For COCCCNc1nc2c(S(=O)(=O)c3ccccc3)nnn2c2ccccc12 the results were KDM5B inh 79.4µM*, SNCA expr inh -4.0%, SNCA viab count 1.1% and IP6K1 inhibitor 3.5.
`CCc1nc(N2CCOCC2)ncc1C(=O)O` gave KDM5B inh 25.1µM*, SNCA expr inh -1.6%, SNCA viab count 3.5% and IP6K1 inhibitor -20.8.
`Cc1ccccc1C(=O)N1CCCC1C(=O)N1CCC(N2CCOCC2=O)CC1` (configuration not stated) gave SNCA expr inh 12.6%, SNCA viab count 3.4% and IP6K1 inhibitor 18.7.
Screening Cc1ccc(Cn2cc(-c3ccncc3)cc2C(=O)N(C)Cc2ccccc2)cc1 returned KDM5B inh 22.4µM*, SNCA expr inh -25.7%, SNCA viab count inconclusive and IP6K1 inhibitor -6.3.
For CNC(=O)c1cc2cc(-c3c(C)noc3C)nc(-c3cccnc3OC)c2o1 the results were KDM5B inh 35.5µM*, SNCA expr inh 29.4%[87.6 µM], SNCA viab count 6.2%[87.6 µM] and IP6K1 inhibitor -2.4.
Screening COc1ccc(NC(=O)c2ccc3c(c2)NC(C)(CNc2ccccc2)CO3)cn1 (configuration not stated) returned KDM5B inh inactive, SNCA expr inh inconclusive, SNCA viab count -27.6%[87.6 µM] and IP6K1 inhibitor 5.0.
`FC(F)Oc1cccc(CNC2CCC3(CCNCC3)CC2)c1` gave KDM5B inh inactive, SNCA expr inh -8.5%, SNCA viab count -25.2% and IP6K1 inhibitor 8.9.
Screening Cc1ccc(NC(=O)c2cc3n(n2)CC(c2ccc4c(c2)OCO4)OC3)cc1F (configuration not stated) returned KDM5B inh 22.4µM*, SNCA expr inh -7.1%, SNCA viab count -7.9% and IP6K1 inhibitor 0.4.
`CCn1ccc(C(=O)NCC2Cn3cccc3CN2Cc2ccccc2)n1` (configuration not stated) gave KDM5B inh 28.2µM*, SNCA expr inh 27.1%, SNCA viab count -6.4% and IP6K1 inhibitor 6.9.
O=C(c1ccc2cc[nH]c2c1)N1C[C@@H](CO)[C@H](c2nc(C3CC3)no2)C1 was read as KDM5B inh 31.6µM*, SNCA expr inh 6.7%, SNCA viab count 2.4% and IP6K1 inhibitor -3.8.
`CCOc1ccccc1C(=O)N[C@@H]1CN(C)C[C@H]1CN(C)C` gave KDM5B inh inactive, SNCA expr inh 12.7%, SNCA viab count 6.9% and IP6K1 inhibitor -3.8.
`CCOc1ccccc1C(=O)N1CCC2(CC1)CN(c1ncccn1)CC2CO` (configuration not stated) gave KDM5B inh 31.6µM*, SNCA expr inh 22.5%, SNCA viab count -11.6% and IP6K1 inhibitor 7.0.
Screening Cc1noc(C)c1[S+](=O)([O-])N1CC2(C1)NC(=O)c1ccccc1O2 returned KDM5B inh inactive, SNCA expr inh 15.6%[87.6 µM], SNCA viab count 5.1%[87.6 µM] and IP6K1 inhibitor -4.3.
For CNC(=O)N1CCC(C2CCN(C(=O)Cc3ccsc3)C2)CC1 (configuration not stated) the results were KDM5B inh inactive, SNCA expr inh 16.5%, SNCA viab count 2.0%[12.5 µM] and IP6K1 inhibitor -8.0.
For Cc1ccc(F)c(NC(=O)[C@@H]2COCC(=O)N2Cc2ccc(F)cc2)c1 the results were KDM5B inh 39.8µM*, SNCA expr inh inconclusive, SNCA viab count 4.1% and IP6K1 inhibitor -1.6.
For CN1CC2(CCCN(CC3CC3)C2)c2cc(C(=O)NCCOc3ccccc3)ccc21 (configuration not stated) the results were KDM5B inh 35.5µM*, SNCA expr inh -29.3%[87.6 µM], SNCA viab count 4.2%[87.6 µM] and IP6K1 inhibitor -2.8.
CN(C)C[C@@H]1CN(C)C[C@H]1NC(=O)c1ccccc1C(F)(F)F was read as KDM5B inh inactive, SNCA expr inh -10.7%, SNCA viab count 6.6% and IP6K1 inhibitor -11.3.
Screening CCc1noc(-c2cccn3c(CNC(=O)c4ccco4)nnc23)n1 returned KDM5B inh 28.2µM*, SNCA expr inh -9.3%, SNCA viab count -4.9% and IP6K1 inhibitor 18.6.
Screening COCCNC(=O)c1cc(NC(=O)C(C)C)cc2nc(C)ccc12 returned KDM5B inh 25.1µM*, SNCA expr inh -12.4%, SNCA viab count 8.0% and IP6K1 inhibitor 28.3.
`CC1CCCN(C(=O)Cn2nc(C(=O)O)c3ccccc3c2=O)C1` (configuration not stated) gave KDM5B inh inactive.
`CC(C)NC(=O)[C@@H]1C[C@H](N)CN1C(=O)c1ccc(-n2cnnn2)cc1` gave KDM5B inh inactive, SNCA expr inh 0.4%, SNCA viab count 4.9% and IP6K1 inhibitor -19.6.
For COc1ncccc1-c1nc(-c2c(C)noc2C)cc2cc(C(C)C)oc12 the results were KDM5B inh 31.6µM*, SNCA expr inh 31.3%[87.6 µM], SNCA viab count -7.0%[87.6 µM] and IP6K1 inhibitor -8.9.
For CN(C)C(=O)C1CN(C(=O)Nc2cc(F)c(F)c(F)c2)CC12CCOCC2 (configuration not stated) the results were KDM5B inh inactive, SNCA expr inh 2.9%, SNCA viab count 3.3% and IP6K1 inhibitor 20.3.

Screens: PubChem, National Center for Advancing Translational Sciences (NCATS)
